# Compounds with a hit are over-represented: about 8% of the library has one in this group of screens.
# FMDV antiviral: blocks foot and mouth disease virus | hit rate 1.2% among 410,000 | Potency, µM (titrated, usually from 57.9 µM), for inactives: top-dose activity change, negative = inhibition, hits mostly inhibitors | FMDV antiviral cell-based qHTS; calls by dose curve; tested in HEK293T cells; also: read-out not given here; potency is read from the fitted curve at half-maximal effect; % is scaled to controls: 0 for no effect and ±100 for the full control effect; nearly all actives have a fitted effect of over 45% in size
# HCMV inh: blocks human cytomegalovirus replication | AID 1259415 | HFF cells, HCMV-luciferase reporter, 72 h; stronger effect = lower value | hit rate 4.5% among 410,000 | activity change, negative = inhibition, % at 57.5 µM; in the data active = activity change below about -60%; inconclusive = no clear call, values can overlap the other calls; inactive = above about -39%; also: % is scaled to controls: 0 for no effect and ±100 for the full control effect
#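 Screen run at 2 compound doses on HFFs infected with reporter HCMV, MOI 1 PFU/cell. Luciferase activity from cell lysates at 72 h post infection gave inhibition relative to buffer-only and Salinomycin wells.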
# LASV entry inh: Lassa virus entry inhibition; Lassa virus pseudotype entry inhibition, cell reporter; Potency, µM (highest dose often 37.9 µM), for the others: top-dose activity change, negative = inhibition, usual class: inhibitors; hit rate 1.2% among 300,000; calls by dose curve; tested in HEK293 cells; also: potency is read from the fitted curve at half-maximal effect; % is scaled to controls: 0 for no effect and ±100 for the full control effect; nearly all actives have a fitted effect of over 50% in size
# HCV inh: blocks hepatitis C virus | Huh7.5.1 HCVcc-Cre infection, luciferase reporter, 44 h | Potency, µM (series often up to 41.8 µM), for the others: at the top dose activity change, negative = inhibition, most hits filed as inhibitors | hit rate 3.4% among 340,000; active = well fitted inhibition curve with a large enough effect; inconclusive = small, poorly fitted or top-dose-only effect, or another doubt; inactive = no such curve, though single readings can be large or run the other way; also: potency is read from the fitted curve at half-maximal effect; % is scaled to controls: 0 for no effect and ±100 for the full control effect
#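 Whole-lifecycle infectious HCVcc-Cre system; cells 1,000/well, compound then virus (~0.5 moi) added 4 h after plating, 44 h culture. Luciferase read 15 sec following 15 min substrate incubation, room temp.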
# SARS PLpro yeast: inhibitors of SARS-CoV papain-like protease in yeast | S. cerevisiae expressing SARS-CoV PLpro, growth rescue | Potency, µM (highest dose often 32.9 µM), inactives show at the highest dose activity, positive = growth rescue, usual class: activators | hit rate 0.19% among 330,000; calls by dose curve; also: potency is read from the fitted curve at half-maximal effect; 0% is about no effect; nearly all actives have a fitted effect of over 55% in size
# MARV entry inh: inhibitors of Marburg virus binding or cell entry. Marburg virus pseudotyped entry inhibition, cell reporter. Potency, µM (top dose mostly 37.8 µM), without a hit: at the highest dose activity change, negative = inhibition, hits mostly inhibitors. hit rate 1.8% among 300,000. AID 540276; calls by dose curve; tested in HEK293 cells; also: potency is read from the fitted curve at half-maximal effect; % is scaled to controls: 0 for no effect and ±100 for the full control effect
# The depositor's hits bear a star; ? = inconclusive; . = no result shown; ! = not active in a repeat; [ ] = dose if it differs, or a comment.
SMILES,FMDV antiviral,HCMV inh,LASV entry inh,HCV inh,SARS PLpro yeast,MARV entry inh
COc1ccccc1NC1=NCCS1,7%,19,6%,1%,15%,2%
C=CCNc1nc(-c2ccccn2)nnc1-c1ccccc1,-10%,-103*,?,?,-34%,?
COC(=O)C1=C(c2cc3ccccc3o2)C[C@@H]2CC[C@H]1N2C(=O)N1CCCC1,-30%,-60*,.,?,.,.
CCc1ccc(S(=O)(=O)N(C(C)=O)c2ccc3oc4c(c3c2)CCCC4)cc1,-17%,-92*,7%[46.1 µM],.,.,1%[46.1 µM]
COc1ccc(C(CNC(=O)c2cccc(S(=O)(=O)Nc3ccc(C)cc3)c2)N2CCCCC2)cc1 (stereo not given),5%,14,?,3.2µM*,.,?
CC(C)(C)NCC(=Cc1ccccc1)C(=O)c1ccccc1,8.9µM*,-98*,7.1µM*,?,.,7.9µM*
O=C(CSc1ccccc1)N1CCc2c([nH]c3ccccc23)C1c1ccc(Cl)cc1 (stereo not given),-17%,-31,?,.,.,.
COc1ccc(C(CNC(=O)c2cccc(Br)c2)N2CCCC2)cc1 (stereo not given),-1%,-8,?,?,0%,12µM*
CCNC(=S)N1CCN(c2ccccc2OCC)CC1,-17%,-31,0%,15%,-10%,-25%
Cc1nc(NC(=O)c2ccco2)sc1-c1csc(Nc2ccc(Cl)cc2Cl)n1,-23%,-77*,.,?,-18%,.
COC(=O)C1(O)CC(c2ccccc2)C(C(=O)c2ccc(Cl)cc2)N1c1ccccc1 (stereo not given),.,-77*,.,.,.,.
O=C(Nc1cnn(Cc2ccc(Cl)cc2)c1)c1ccc([N+](=O)[O-])cc1,?,-39,?,-3%,2%,11µM*
COc1ccc(-c2nc(C)c(CCNC(=O)c3ccccc3Br)s2)cc1OC,16%,167,-3%[46.1 µM],.,.,.
CC#C[C@]1(O)CC[C@H]2C3CCC4=CC(=O)CCC4=C3[C@@H](c3ccc(N(C)C)cc3)C[C@@]21C (stereo not given in full),.,.,.,.,.,10µM*
COC(=O)C1=C(C)N(Cc2ccccc2)C(=S)NC1CCc1ccccc1 (stereo not given),.,.,.,.,.,38%[14.2 µM]
COc1ccccc1NS(=O)(=O)c1cc(NC(=O)CCC2CCCC2)ccc1N1CCOCC1,26%,-104*,.,10%,0%,.
COc1ccc(OC)c(NC(=O)c2cc3cc4ccc(C)cc4nc3s2)c1,-7%,-15,16%[46.1 µM],.,.,9%[46.1 µM]
COc1ccc(NCc2cc3cc4c(cc3n(CC(=O)Nc3ccc(C)c(C)c3)c2=O)OCO4)cc1,8%,1,-18%[46.1 µM],.,.,.
COc1ccc(NC(=O)CCn2cnc3onc(-c4ccc(F)cc4)c3c2=O)cc1OC,10µM*,-72*,0%[46.1 µM],.,.,.
Cc1nnsc1C(=O)NC1CCCc2c1cnn2-c1ccc(F)cc1F (stereo not given),?,-92*,?,?,-10%,?
CCS(=O)(=O)CCSc1nc(-c2ccc(Br)cc2)cc(-c2ccccc2)c1C#N,-25%,16,16%[46.1 µM],.,.,.
CCOC(=O)C1CCC(CN(Cc2c(Cl)cccc2Cl)S(=O)(=O)c2ccc(F)c(C)c2)CC1 (stereo not given),-15%,-26,?,.,.,.
COc1ccc(Nc2nc(NCC3CCCO3)c3ccccc3n2)c(OC)c1 (stereo not given),?,-91*,-26%,10µM*,0%,?
COCCN1C(=O)NC(c2cccc(C(F)(F)F)c2)C(C(C)=O)=C1C (stereo not given),.,.,.,.,.,11%[14.2 µM]
CCOCCCNC(=S)NCCCNc1nc2ccc(C)cc2cc1C#N,.,-91*,.,.,0%,.
SMILES,FMDV antiviral,HCMV inh,LASV entry inh,HCV inh,SARS PLpro yeast,MARV entry inh
CC(C)NC(=O)c1nnc2n1CCN(Cc1cccc3c1OCO3)C2,.,-13,.,.,.,.
O=C(Nc1cccc(Cl)c1)c1ccc2c(c1)CCN2S(=O)(=O)c1ccccc1,-11%,-25,?,.,.,?
CN(CCOc1ccc(Cl)cc1)C(=O)c1cccc(S(=O)(=O)N2CCN(c3ccc(F)cc3)CC2)c1,?,.,?,2.8µM*,.,7.1µM*
CCOc1ccc(NS(=O)(=O)c2ccc(C(=O)N(C)Cc3cccc(OC)c3OC)cc2)cc1,-20%,-31,?,13µM*,-6%,?
COC(=O)C1=C(C(=O)OC)[C@@H]2Nc3ccccc3[C@@]23C[C@@H](C(=O)OC)N(C(=O)NC(C)(C)C)C3=N1,.,.,.,.,.,2%[14.2 µM]
Cc1ccc(-n2nc(C)c3nc(CCC(=O)Nc4cccc(C)c4C)c(=O)n(C)c32)cc1,-4%,3,?,.,.,.
COc1ccccc1-n1cc(CN2CCC3(CCC(CNC(=O)c4ccccc4)O3)CC2)cn1 (stereo not given),16%,.,.,.,.,.
COc1cccc(NC(=O)C2CCN(c3nc4ccccc4nc3C(F)(F)F)CC2)c1,0%,-16,?,.,.,.
